Laboratory results taken from PubChem BioAssay (EPA / NIEHS).
“And” between values parts separate entries of the source, which are not always exact repeats. Identical values can stand only once. Some compounds were tested as several samples or in several runs, with calls that do not always agree. The source made the active and inactive calls. How the source made its calls: active means hit-call score of the fitted dose curve at least 0.9, where 1 is the maximum; inactive means score below 0.9.

Tests used:
[1] = read-out: Interleukin 17F (IL17F), IL17F (gene 112744); test: BSK_BT_xIL17F: BioMAP Diversity Plus: BT Assay for Interleukin 17F (IL17F) Biomarker Activity (AID 2284243); conditions: primary human B cells with PBMC
Outline: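 Measures secreted IL-17F from a human B cell plus PBMC co-culture at 24 h post-dose by Luminex xMAP, with DMSO defining baseline activity.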

[2] = read-out: Actin alpha 1 (ACTA1), ACTA1 (gene 58); test: BSK_MyoF_ACTA1: BioMAP Diversity Plus: MyoF Assay for Actin alpha 1 (ACTA1) Biomarker Activity (AID 2284244); conditions: primary human lung fibroblasts
Outline: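 Lung fibroblasts, human primary, 24 h compound exposure → a-SMA ELISA. Positive-direction fit vs DMSO control.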

[3] = read-out: Interleukin 2 (IL2), IL2 (gene 3558); test: BSK_BT_xIL2: BioMAP Diversity Plus: BT Assay for Interleukin 2 (IL2) Biomarker Activity (AID 2284245); conditions: primary human B cells with PBMC
Outline: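 B cell + PBMC co-culture (human primary), compound added, 24 h incubation; secreted IL-2 measured multiplexed on Luminex xMAP; gain-of-signal fit vs DMSO.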

[4] = read-out: Basic fibroblast growth factor (bFGF), FGF2 (gene 2247); test: BSK_MyoF_bFGF: BioMAP Diversity Plus: MyoF Assay for Basic fibroblast growth factor (bFGF) Biomarker Activity (AID 2284246); conditions: primary human lung fibroblasts
Outline: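 ELISA-measured bFGF level serves as the read-out, taken 24 h after chemical dosing of human lung fibroblasts. Values represent signal gain over the DMSO negative control.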

[5] = read-out: Collagen IV, COL4A1 (gene 1282); test: BSK_MyoF_CollagenIV: BioMAP Diversity Plus: MyoF Assay for Collagen IV Biomarker Activity (AID 2284247); conditions: primary human lung fibroblasts
Outline: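 Steps: dose human lung fibroblasts; culture 24 h; quantify Collagen IV by ELISA; fit increase versus DMSO control. Parallel SRB total-protein staining (0.1% SRB after 10% TCA fixation, 560 nm) tracks overt cytotoxicity.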

[6] = read-out: Monokine induced gamma interferon (MIG), CXCL9 (gene 4283); test: BSK_KF3CT_MIG: BioMAP Diversity Plus: KF3CT Assay for Monokine induced gamma interferon (MIG) Biomarker Activity (AID 2284248); conditions: primary human keratinocytes with fibroblasts
Outline: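 The assay uses a co-culture of human keratinocytes and foreskin fibroblasts. Measurement occurs 24 hours after dosing, with MIG detected by ELISA and the DMSO control as baseline.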

[7] = read-out: Vascular cell adhesion molecule 1 (VCAM1), VCAM1 (gene 7412); test: BSK_BF4T_VCAM1: BioMAP Diversity Plus: BF4T Assay for Vascular cell adhesion molecule 1 (VCAM1) Biomarker Activity (AID 2284249); conditions: primary human bronchial epithelial cells with fibroblasts
Outline: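 Human bronchial epithelial cell and dermal fibroblast co-culture exposed 24 h. VCAM-1 measured by ELISA; parallel SRB total-protein staining for cytotoxicity. Fitted in positive direction relative to DMSO.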

[8] = read-out: Collagen I, COL1A1 (gene 1277); test: BSK_hDFCGF_CollagenI: BioMAP Diversity Plus: hDFCGF Assay for Collagen I Biomarker Activity (AID 2284250); conditions: primary human foreskin fibroblasts
Outline: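 Human skin primary fibroblasts dosed with test chemical, harvested at 24 h, Collagen I quantified by ELISA; parallel SRB staining (0.1% SRB after 10% TCA fixation, 560 nm) tracked cytotoxicity.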

[9] = read-out: Interferon-inducible T-cell alpha chemoattractant (ITAC), CXCL11 (gene 6373); test: BSK_hDFCGF_ITAC: BioMAP Diversity Plus: hDFCGF Assay for Interferon-inducible T-cell alpha chemoattractant (ITAC) Biomarker Activity (AID 2284251); conditions: primary human foreskin fibroblasts
Outline: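 Primary human foreskin fibroblasts (hDFCGF system) treated for 24 h; I-TAC quantified by ELISA. Gain-direction fitting versus DMSO; parallel SRB staining of total protein flagged overt cytotoxicity.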

[10] = read-out: Plasminogen activator inhibitor-1 (PAI1), SERPINE1 (gene 5054); test: BSK_KF3CT_PAI1: BioMAP Diversity Plus: KF3CT Assay for Plasminogen activator inhibitor-1 (PAI1) Biomarker Activity (AID 2284252); conditions: primary human keratinocytes with fibroblasts
Outline: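 ELISA read-out of PAI-1 taken 24 h after chemical treatment of a human skin primary co-culture of keratinocytes and foreskin fibroblasts. Increases over DMSO-treated wells defined activity.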

[11] = read-out: Monocyte Chemoattractant Protein-1 (MCP1), CCL2 (gene 6347); test: BSK_IMphg_MCP1: BioMAP Diversity Plus: IMphg Assay for Monocyte Chemoattractant Protein-1 (MCP1) Biomarker Activity (AID 2284253); conditions: primary human endothelial cells with macrophages
Outline: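 Human venular endothelial cells co-cultured with macrophages; MCP-1 measured by ELISA 24 hours post-dose and fitted against DMSO. Cytotoxicity monitored by SRB total-protein staining in parallel cultures.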

[12] = read-out: Interleukin-8 (IL8), CXCL8 (gene 3576); test: BSK_KF3CT_IL8: BioMAP Diversity Plus: KF3CT Assay for Interleukin-8 (IL8) Biomarker Activity (AID 2284254); conditions: primary human keratinocytes with fibroblasts
Outline: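 ELISA detection of IL-8 from a human skin co-culture, keratinocytes with foreskin fibroblasts, at 24 h following chemical exposure, with gain of signal scored against DMSO controls.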

[13] = read-out: Macrophage Inflammatory Protein-1 Alpha (MIP1a), CCL3 (gene 6348); test: BSK_IMphg_MIP1a: BioMAP Diversity Plus: IMphg Assay for Macrophage Inflammatory Protein-1 Alpha (MIP1a) Biomarker Activity (AID 2284255); conditions: primary human endothelial cells with macrophages
Outline: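 Co-culture of human venular endothelial cells and macrophages exposed to compounds for 24 h; MIP-1a measured by ELISA relative to DMSO. Cytotoxicity assessed in parallel cultures by sulforhodamine B total-protein staining at 560 nm.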

[14] = read-out: Plasminogen activator inhibitor-1 (PAI1), SERPINE1 (gene 5054); test: BSK_MyoF_PAI1: BioMAP Diversity Plus: MyoF Assay for Plasminogen activator inhibitor-1 (PAI1) Biomarker Activity (AID 2284256); conditions: primary human lung fibroblasts
Outline: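 Activity reflects increased PAI-1, determined by ELISA and compared with DMSO, in human lung fibroblasts treated for 24 h.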

CD69, CD69 (gene 969) = test: BSK_IMphg_CD69: BioMAP Diversity Plus: IMphg Assay for CD69 Biomarker Activity (AID 2284257); conditions: primary human endothelial cells with macrophages
Outline: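 Human venular endothelial cells co-cultured with macrophages; CD69 quantified by ELISA 24 h after compound addition. Activity fitted in the positive direction relative to DMSO baseline; cytotoxicity tracked in parallel cultures via SRB total-protein staining.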

[15] = read-out: Eotaxin 3, CCL26 (gene 10344); test: BSK_BF4T_Eotaxin3: BioMAP Diversity Plus: BF4T Assay for Eotaxin 3 Biomarker Activity (AID 2284258); conditions: primary human bronchial epithelial cells with fibroblasts
Outline: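 Co-culture of human bronchial epithelial cells and dermal fibroblasts, exposed to chemicals for 24 h versus DMSO. Eotaxin-3 quantified by ELISA; cytotoxicity checked in parallel cultures by sulforhodamine B total-protein staining.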

[16] = read-out: Monocyte Chemoattractant Protein-1 (MCP1), CCL2 (gene 6347); test: BSK_BF4T_MCP1: BioMAP Diversity Plus: BF4T Assay for Monocyte Chemoattractant Protein-1 (MCP1) Biomarker Activity (AID 2284259); conditions: primary human bronchial epithelial cells with fibroblasts
Outline: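 Co-culture of bronchial epithelial cells and dermal fibroblasts dosed with chemical; MCP-1 measured by ELISA 24 h later. Activity fitted in positive direction versus DMSO; cytotoxicity checked by SRB staining in parallel cultures.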

[17] = read-out: Intercellular Adhesion Molecule 1 (ICAM1), ICAM1 (gene 3383); test: BSK_BF4T_ICAM1: BioMAP Diversity Plus: BF4T Assay for Intercellular Adhesion Molecule 1 (ICAM1) Biomarker Activity (AID 2284260); conditions: primary human bronchial epithelial cells with fibroblasts
Outline: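 Co-culture of human bronchial epithelial cells and dermal fibroblasts exposed 24 h to chemical; cell-surface ICAM-1 quantified by ELISA. Parallel SRB total-protein staining assessed cytotoxicity; activity fitted relative to DMSO.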

[18] = read-out: Interleukin-8 (IL8), CXCL8 (gene 3576); test: BSK_MyoF_IL8: BioMAP Diversity Plus: MyoF Assay for Interleukin-8 (IL8) Biomarker Activity (AID 2284261); conditions: primary human lung fibroblasts
Outline: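 In this multiplexed primary-cell system, fibroblasts from human lung are treated with chemicals, and IL-8 is detected by ELISA at 24 h, with DMSO serving as the negative reference.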

CD90, THY1 (gene 7070) = test: BSK_BF4T_CD90: BioMAP Diversity Plus: BF4T Assay for CD90 Biomarker Activity (AID 2284262); conditions: primary human bronchial epithelial cells with fibroblasts
Outline: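 Co-culture of human bronchial epithelial cells and dermal fibroblasts, 24 h compound exposure. Cell-surface CD90 measured by ELISA relative to DMSO; parallel SRB total-protein staining for cytotoxicity.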

Measured: AC50

NC(O)(C(F)(F)F)C(F)(F)F
inactive: all assays above

OCC(F)(F)C(F)(F)C(F)(F)CO
not listed: [9]
inactive: all other assays above

O=C1C=CC(=O)N1c1ccc(Cc2ccc(N3C(=O)C=CC3=O)cc2)cc1
active: [1] 2.45 µM | [2] 2.79 µM | [3] 4.5 µM | [4] 5.53 µM | [5] 1.99 µM | [14] 5.09 µM
inactive: [18]

Nc1cc([N+](=O)[O-])cc(Cl)c1O
inactive: [1] | [2] | [3] | [5] | [14] | [18]

O=C(c1ccccc1)c1ccc(O)cc1O
inactive: [1] | [2] | [3] | [4] | [5] | [14] | [18]

CCN(CC)c1ccc(C=O)c(O)c1
active: [14] 20 µM
inactive: [1] | [2] | [3] | [4] | [5] | [18]

CC(C)CCCC(C)CCO (configuration not stated)
inactive: [1] | [3] | [4] | [5] | [14] | [18]
active: [2] 30.9 µM

C[Si](Cl)(Cl)CCC(F)(F)C(F)(F)C(F)(F)C(F)(F)C(F)(F)C(F)(F)F
not listed: [4] | [9]
inactive: all other assays above

O=S(=O)(O)CCC(F)(F)C(F)(F)C(F)(F)C(F)(F)C(F)(F)C(F)(F)C(F)(F)C(F)(F)F
inactive: [1] | [2] | [3] | [4] | [5] | [6] | [7] | [8] | [10] | [11] | [12] | [13] | [14] | CD69, CD69 (gene 969) | [16] | [17] | [18] | CD90, THY1 (gene 7070)
active: [12] 30 µM | CD69, CD69 (gene 969) 30 µM | [15] 15.1 µM and 8.3 µM

CO[Si](C)(CCC(F)(F)C(F)(F)C(F)(F)C(F)(F)C(F)(F)C(F)(F)F)OC
not listed: [4] | [9]
inactive: all other assays above

CCN(CC)c1ccc2c(c1)Oc1cc(N(CC)CC)ccc1C21OC(=O)c2ccccc21
inactive: [1] | [2] | [3] | [4] | [5] | [14] | [18]
